NALP1 inh = NALP1 inflammasome inhibitors in reconstituted yeast, colorimetric, S. cerevisiae, triplicate retest; S. cerevisiae NALP1/ASC/caspase-1 growth, X-gal OD620, 72 h; inhibition, % at 10 µM; actives 0.61% (n = 280,000); in the data active = inhibition mostly above about 24%, no sharp cut-off; inactive = mostly below about 32%
tim23-1 inh = growth inhibitors of tim23-1 mutant yeast, primary screen, luminescence, uHTS | inhibition, % at 20 µM | actives 1.3% (n = 330,000) | AID 463212, 2010 | S. cerevisiae tim23-1 growth, BacTiter-Glo luminescence, 24 h;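 active = growth inhibition of the mutant yeast at or above 50%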;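 note: temperature-sensitive mutant grown at 25 °C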
TIM10 inh = growth inhibitors of isogenic TIM10 control yeast, primary screen, counter-screen for tim10-1 yeast inhibitor project, luminescence, uHTS; actives 1.4% (n = 330,000); S. cerevisiae TIM10 strain growth, BacTiter-Glo luminescence, 24 h; AID 463195, 2010; inhibition, % at 10 µM;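 active = inhibition of 40% or more at the single tested concentration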;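 note: wild-type TIM10 isogenic control strain grown at permissive 25 °C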
NLRP3 yeast inh = NALP3 inflammasome inhibitors in reconstituted yeast, primary screen, luminescence, uHTS | AID 2825, 2010 | inhibition, % at 10 µM | Yeast reconstituted NLRP3/ASC/caspase-1, beta-gal luminescence, 24 h | actives 0.39% (n = 330,000);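 active = inhibition of 50% or more; inactive = inhibition below 50%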
tim10-1 inh = growth inhibitors of tim10-1 mutant yeast, primary screen, luminescence, uHTS. S. cerevisiae tim10-1 ts strain growth, BacTiter-Glo, 24 h. inhibition, % at 20 µM. actives 2.2% (n = 330,000);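 active = inhibition of at least 40%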;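 note: mutant grown at 25 °C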
tim10-1 confirm = growth inhibitors of tim10-1 mutant yeast, confirmation, single concentration, luminescence, S. cerevisiae; shares compounds with tim10-1 inh; S. cerevisiae tim10-1 ts strain growth, BacTiter-Glo, 24 h; inhibition, % at 20 µM; actives 56% (n = 7,400);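 active = inhibition of yeast growth at or above a set limit in either of two repeat tests at 20 µM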;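 note: tim10-1 mutant grown at permissive 25 °C to find synthetic lethal compounds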
Each line names hits and unclear results; the compound was inactive in the other large screens (follow-up assays come after a bar, where shown). An excerpt weighted towards active compounds, which were near 4.1% of everything screened.

COc1ccc(CN2C(=O)[C@@H]3Cc4c([nH]c5ccccc45)C(C)(C)N3C2=O)cc1	tim10-1 inh 44 (no result: NALP1 inh) | tim10-1 confirm inactive
CC(=O)Nc1ccc(C(=O)OCc2ccc(F)cc2)cc1	tim10-1 inh 42.0 | tim10-1 confirm inactive
Fc1ccc(N/N=C/c2ccncc2)c(F)c1	none
Nc1cccnc1Sc1ccc(Cl)cc1	none
Cc1cc(Cl)ccc1OCC(=O)NNC(=O)CCOc1ccccc1	none (no result: NALP1 inh)
COc1ccc(/C=C/c2c(-c3ccc(OC)cc3)oc(=O)c3cc(OC)c(OC)cc23)cc1	none (no result: NALP1 inh)
COc1cccc(C(=O)O/N=C(\N)c2ccccn2)c1OC	none
Nc1c(C(=O)c2ccc(F)cc2)oc2ccccc12	tim10-1 inh 45.3 | tim10-1 confirm inactive
Cc1ccc(C)c(NC(=S)NNC(=O)c2csc(C(C)C)c2)c1	tim10-1 inh 40.2 | tim10-1 confirm 34.1
COc1ccc2c(c1)CCc1c(C(=O)N3CCCc4ccccc43)noc1-2	tim10-1 inh 44.8 | tim10-1 confirm 34.4
CC(CNC(=O)CCn1ccc2cc(S(=O)(=O)N3CCCC3)ccc21)c1ccccc1 (stereo not given)	none
CCC(=O)N1CCN(c2nc(CC)nc3sc4c(c23)CCCC4)CC1	none
CCCC(=O)Nc1ccc(NC(=O)C23CC4CC(CC(C4)C2)C3)cn1	tim10-1 inh 44.2 | tim10-1 confirm 32.6
COc1ccc(CNCCC(c2ccccc2)c2ccc3c(c2)OCO3)cc1 (stereo not given)	NALP1 inh 27
COc1ccc2ccccc2c1/C=N/NC(=S)NCCN1CCOCC1	none
CCSC(=O)CCCCCCCCCCCO	tim10-1 inh 40.3 | tim10-1 confirm 36.4
COc1ccc2oc3cc(C)[n+]([O-])c(-c4ccc(Br)cc4)c3c2c1	tim10-1 inh 42 | tim10-1 confirm inactive
CC(C)(C)NC(=O)COc1coc(CN2CCN(C(=O)c3ccco3)CC2)cc1=O	none (no result: NALP1 inh)
Cc1c(C)n(Cc2ccccc2)c2ccc(C(=O)OCCN(C)C)cc12	tim10-1 inh 41 | tim10-1 confirm 43
COc1ccc(C(=O)/C=C2/Sc3cc4c(cc3N2C)OCO4)cc1	none
Cc1ccc2c(c1)-c1c(ssc1=S)C(C)(C)N2C(=O)CSC1=NCCS1	tim10-1 inh 43 | tim10-1 confirm 38
Cc1cccc(C)c1OCC(=O)NNC(=S)NC(=O)C1CC1	none
O=C(CS(=O)(=O)c1ccccc1)Nc1nc(-c2ccccc2)cs1	tim10-1 inh 47.3 | tim10-1 confirm 40.4
C=CCC1(CC=C)CCCN1C(=O)c1cc(COc2cccc(OC)c2)on1	none
CCOc1ccccc1NC(=O)CN1C(=O)COc2ccc(C)cc21	none
N#CCC(CNc1ncc(C(F)(F)F)cc1Cl)OC(=O)c1cccc(C(F)(F)F)c1 (stereo not given)	tim10-1 inh 41.6 | tim10-1 confirm inactive
O=CN1c2ccccc2CSc2ccccc21	none (no result: NALP1 inh)
CCOC(=O)Cc1nnc2c(Nc3ccc(Cl)cc3)nc3nonc3n12	tim10-1 inh 51 | tim10-1 confirm 33
CC1CCN(c2oc(-c3ccc(F)cc3)nc2C#N)CC1	tim10-1 inh 98.6 | tim10-1 confirm inactive
COc1cc(-c2nc3cc(C)ccn3c2NC2CCCCC2)ccc1-c1ccc(C(C)=O)cc1	tim10-1 inh 40.4 (no result: NALP1 inh) | tim10-1 confirm inactive
CCN(CC1COc2ccccc2O1)C(=S)Nc1ccc(F)cc1 (stereo not given)	tim10-1 inh 45 | tim10-1 confirm inactive
CCCCc1ccc(C2C(C#N)=C(N)SC(N)=C2C#N)s1	tim10-1 inh 50.5 | tim10-1 confirm 34.4
CC(C)(C#N)NC(=O)c1ccco1	none
O=C(NC(=S)Nc1ccccc1Cl)c1ccco1	none
CC(C)c1ccc(NC(=S)Nc2ccc3cn[nH]c3c2)cc1	tim10-1 inh 43 | tim10-1 confirm inactive
